Test results taken from PubChem BioAssay (NCI).
The panel holds about 83,000 compounds, 20% with a hit somewhere; the sample as a whole holds those more often.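 Plates (96-well) were seeded with cells, treated with compound at one concentration, and incubated for 48 hours before percent growth was determined.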 Unmarked numbers belong to inactive results. Active and inactive are the calls of the source. How the source made its calls: active means growth percent below 10; inactive means the rest.

These molecules were tested on HL-60(TB) leukemia (assay: NCI-60 one-dose screen, 48 h (100 = growth as untreated, 0 = no growth, -100 = all killed)). Settings: 10 µM unless noted.
For `COc1ccc(NC(=O)CSc2nc(C)c(C(C)=O)n2-c2ccc([N+](=O)[O-])cc2)cc1`, the growth was 121%. With `CCOC(=O)C(=O)CC(=O)c1ccccc1` the growth was 95.5%. For `CCCNC(=O)c1cn2ncnc(Nc3cc(C(=O)NC4CC4)ccc3C)c2c1C`, the growth was 129%. `CCN(CC)CCNCC(O)Cc1ccc(OC)cc1` (stereo not given) gave a growth of 59.1%. `O=[N+]([O-])c1ccc(O)c(S(=O)(=O)O)c1` gave a growth of 101%. Molecule `CCOC(=O)C(C(C)=O)c1nc2sc3cc(Cl)ccc3n2c(=N)c1C#N` (stereo not given) has a growth of 115%. With `O=C(O)c1cn(C2CC2)c2cc(N3CCN(C(=O)Nc4nc(-c5ccccc5)cs4)CC3)c(F)cc2c1=O` the growth was 3.14% (active). Molecule `CCOC(=O)c1c(NC(=O)c2cccc(C(F)(F)F)c2)sc2c(CN(C)C)c(O)ccc12` has a growth of 16.3%. For `O=C(CCCn1c(=O)c2sc3ccccc3c2n2nnc(-c3ccccc3)c12)NCCc1cnc[nH]1`, the growth was 82.9%. Molecule `CSc1nc(-c2cccs2)c2c(N)[nH]nc2n1` has a growth of 85.3%. For `COc1ccc2c(c1)OC(N)=C(C#N)C2c1ccc(F)cc1` (stereo not given), the growth was -14.7% (active). With `C#Cc1c(I)n(C2OC(CO[Si](C)(C)C(C)(C)C)C3OC(C)(C)OC32)c(=O)[nH]c1=O` (stereo not given) the growth was 20.1%. `COc1cc2nc(N3CCCC3)nc(Nc3ccccc3)c2cc1OC` was tested, and the growth was -53.9% (active). `O=C1CCCc2nc3sc4c(=O)n(-c5ccccc5Cl)nnc4c3cc21` showed a growth of 109%. In the case of `Cc1ccc(C)n1-c1ccsc1C(=O)NNC(=O)C(Cl)Cl`, the growth is reported as 106%. With `CSCCC1NC(=O)C(C(C)=Nc2ccccc2)=C1O` (stereo not given) the growth was 117%. For `COC(=O)[C@]12CC[C@@H](C)[C@H](C)[C@@H]1C1=CC[C@@H]3[C@@]4(C)C(C=O)=C[C@@](C)(COC(C)=O)C4=CC[C@@]3(C)[C@]1(C)CC2`, the growth was -53.1% (active). Work on `CS(=O)(=O)Nc1cc(-c2ccc3ncnc(Nc4ccc5[nH]ncc5c4)c3c2)cnc1Cl` yielded a growth of 55.5%. `CC(C)[O-].CC(C)[O-].CN(CCN(C)Cc1cc(F)cc(F)c1[O-])Cc1cc(F)cc(F)c1[O-].[Ti+4]` was tested, and the growth was 5.88% (active). `O=c1oc2ccc(Cl)cc2cc1-c1cs/c(=N/N=C\c2ccc(Cl)cc2)n1/N=C/c1ccc(Cl)cc1` showed a growth of 95.1%. Molecule `COc1cc(C2CC(c3ccc(Nc4nc(Nc5ccc(Cl)cc5)nc(Nc5ccc(Cl)cc5)n4)cc3)=NN2C(C)=O)cc(OC)c1OC` (stereo not given) has a growth of 95.2%. `Cc1ccsc1/C=C/C1=NCCCN1C` showed a growth of 126%. Molecule `COc1ccc(OC)c(/C=C/[C@H]2O[C@@H](C)[C@H](O)[C@@H]2O)c1` has a growth of 88.3%. For `CO/C(=C1/NC(=O)C(Cc2ccc(O)c(Br)c2)N(C)C(=O)C(C)NC(=O)CCC/C=C(\C)CCC(C)OC1=O)c1ccccc1` (stereo not given), the growth was -58.6% (active). Molecule `COc1ccc(NC(=O)c2ccc(C(=O)Nc3ccc(OC)cc3OC)cc2)c(OC)c1` has a growth of 88.5%. Molecule `Cc1ccc(C(O)C2CC2)cc1` (stereo not given) has a growth of 99.3%. Molecule `Cn1cc(-c2nnc(-c3ccccc3)s2)c2cc(Br)cnc21` has a growth of 103%. With `CC12CCC3c4ccc(O)cc4CCC3C1CCC2=O` (stereo not given) the growth was 79.4%. In the case of `CN1CCN(Cc2ccc(NC(=O)c3cncc(C#Cc4cnc5cccnn45)c3)cc2C(F)(F)F)CC1`, the growth is reported as -37.9% (active). `c1ccc(-c2cn3nc(-c4c[nH]c5ccccc45)sc3n2)cc1` gave a growth of 95.1%. Molecule `OCC(O)C(O)C(O)C(/C=N/Nc1ccccc1)=N/Nc1ccccc1` (stereo not given) has a growth of 98.6%. For `Cc1cc2nc3ccc(N=Nc4ccc(N(C)C)cc4)cc3n(-c3ccccc3)c-2cc1=N`, the growth was -2.79% (active). With `O=C1c2cccnc2C(=O)c2c1c(C(=O)OCCc1ccccn1)c1ccccn21` the growth was -19.5% (active). In the case of `CCOC(=O)c1c(NC(=S)Nc2ccc([N+](=O)[O-])cc2)sc2c1CCCCC2`, the growth is reported as 70.5%. Molecule `CCOC(=O)c1nn(C2CCCCO2)c2ccc(NC(=O)CN3CCCC3)cc12` (stereo not given) has a growth of 97.4%. `Cc1ccc(-c2nc(/C=C3/C(=O)N(C)c4ccc(F)cc43)c3ccccn23)cc1` was tested, and the growth was 102%. With `COc1ccc(-c2ccc(-c3ccc(C(=N)N)cn3)o2)cc1Cl` the growth was -59.5% (active). `CC[C@]12C=CCN3CC[C@@]4(c5ccc(OC)cc5N(C)[C@H]4[C@@](O)(C(=O)OC)[C@@H]1OC(=O)CCCN1CCOCC1)[C@@H]32` was tested, and the growth was 97.5%. In the case of `Cc1oc2nc[nH]c(=O)c2c1C(=O)/C=C/c1ccc(Cl)cc1Cl`, the growth is reported as 7.83% (active). `CS(=O)(=O)Nc1cccc(-c2ccc3ncnc(Nc4cncc(Cl)c4)c3c2)c1` showed a growth of 35.5%.
